Data: PubChem BioAssay (EPA / NIEHS)
“And” between values parts separate entries of the source, which are not always exact repeats. Identical values can stand only once. Inconclusive results are not listed. More than one record can exist for a structure, and the calls need not agree. The source made the active and inactive calls. The calls were made as follows: active = hit-call score of the fitted dose curve at least 0.9, where 1 is the maximum; inconclusive = response in the unintended direction; inactive = score below 0.9.

What follows are molecules tested against Peroxisome proliferator-activated receptor gamma (Homo sapiens) (UniProt P37231) (assay: ATG_hPPARg_XSP2: Attagene TRANS-FACTORIAL Multi-Species (XSP2) HepG2 Assay for human Peroxisome Proliferator-activated Receptor gamma (PPARg) (AID 2283829);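 also: actives raise reporter mRNA above DMSO so AC50 reflects PPARg activation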).
Description: ATG_XSP2_multi-species_TRANS is a cell-based, multiplexed assay created by modifying the existing Attagene TRANS-FACTORIAL system to include a panel of nuclear receptors from some or all the following species: human (Homo sapiens), mouse (Mus musculus), frog (Xenopus laevis), zebrafish (Danio rerio), chicken (Gallus gallus), and turtle (Chrysemys picta). The ECOTOX-FACTORIAL format uses HepG2, a human liver cell line, with measurements taken at 24 hours after chemical dosing in a 24-well plate. Xsp2 included 3 nM 6-alpha-fluorotestosterone and 1.5 nM norgestrel to stimulate the androgen receptor.ATG_hPPARg_XSP2 is one of 29 assay components measured or calculated from the ATG_XSP2_multi-species_TRANS assay. It is designed to make measurements of mRNA induction, a form of inducible reporter, as detected with fluorescence intensity signals by Reverse transcription polymerase chain reaction (RT-PCR) and Capillary electrophoresis technology.The assay endpoint ATG_hPPARg_XSP2 was analyzed in the positive analysis fitting direction relative to DMSO as the negative control and baseline of activity. Using a type of inducible reporter, measures of mRNA for gain-of-signal activity can be used to understand the reporter gene at the transcription factor-level as they relate to the gene PPARg. Furthermore, this assay endpoint can be referred to as a primary readout, because this assay has produced multiple assay endpoints where this one serves a reporter gene function. To generalize the intended target to other relatable targets, this assay endpoint is annotated to the nuclear receptor intended target family, where the subfamily is non-steroidal.
Human liver HepG2 cells are transiently transfected with multiple reporter transcription units (MRTUs) in 6-well plates using FuGene 6 reagent (Roche; 3 ml FuGene/1 mg DNA). The MRTU constructs are regulated by a cis-regulating element (promoter). […] A major difference between the CIS and TRANS system is that in CIS activities of endogenous TFs are measured, whereas the TRANS assay evaluates changes in activities of exogenous, chimeric NR-Gal4 proteins. […] At the end of 24 hour incubation, total RNA was isolated using TriZol reagent (Invitrogen). The isolated RNA is then reverse-transcribed using oligo(dT) primer and Mo-MLV reverse transcriptase (Invitrogen) with DNAse I (Ambion) treatment for 30 min. The one-tenth of the produced cDNA was amplified by PCR using Taq DNA polymerase (Invitrogen) and two reporter sequence-specific primers. The PCR products were fluorescently labeled by primer extension with 6-arboxyfluorescein (6-FAM) 5'-labeled reporter sequence-specific primer (2 min at 95 C, 20 s at 68 C and 10 min at 72 C) and these products were digested with 5U of HpaI (New England Biolabs) for 2h at 37 C. The fragments were purified using Qiaquick PCR columns (Qiagen), analyzed on an ABI 3130xL genetic analyzer (Applied Biosystems) with peak positions identified by using a set of X-rhodamine (ROX)-labeled MapMarker1000 molecular weight standards (BioVentures). The raw capillary electrophoresis data was processed using Attagraph software (Attagene).

Chain of Peroxisome proliferator-activated receptor gamma (Homo sapiens) (P37231 whole entry, looked up): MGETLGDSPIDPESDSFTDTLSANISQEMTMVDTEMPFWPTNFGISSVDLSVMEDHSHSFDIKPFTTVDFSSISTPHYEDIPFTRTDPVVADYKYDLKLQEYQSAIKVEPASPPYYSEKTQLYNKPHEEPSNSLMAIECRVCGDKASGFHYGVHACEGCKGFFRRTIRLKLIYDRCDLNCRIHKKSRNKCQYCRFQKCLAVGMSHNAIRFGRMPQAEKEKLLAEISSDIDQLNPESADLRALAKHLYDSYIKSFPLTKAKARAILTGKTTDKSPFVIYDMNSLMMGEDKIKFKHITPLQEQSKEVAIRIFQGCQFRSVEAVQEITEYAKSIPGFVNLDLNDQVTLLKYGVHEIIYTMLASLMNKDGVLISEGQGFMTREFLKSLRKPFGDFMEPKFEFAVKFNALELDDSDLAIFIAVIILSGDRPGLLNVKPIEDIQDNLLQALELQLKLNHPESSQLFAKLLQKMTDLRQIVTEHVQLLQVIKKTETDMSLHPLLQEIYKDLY

SMILES	outcome	AC50
c1cc2ccc3cccc4ccc(c1)c2c34	inactive	140 µM (active)
CCOC(=O)C(O)(c1ccc(Cl)cc1)c1ccc(Cl)cc1		17.4 µM (active) and 31.3 µM (active)
Oc1ccc(C(c2ccc(O)cc2)(C(F)(F)F)C(F)(F)F)cc1	inactive	
Cc1cc(-c2ccc(N)c(C)c2)ccc1N		16.2 µM (active) and 72.1 µM (active) and 100 µM (active)
ClC(Cl)=C(c1ccc(Cl)cc1)c1ccc(Cl)cc1	inactive	
CCC(=O)O[C@H]1CC[C@H]2[C@@H]3CCC4=CC(=O)CC[C@]4(C)[C@H]3CC[C@]12C	inactive	
C[C@]12CCC(=O)C=C1CC[C@@H]1[C@@H]2CC[C@@]2(C)[C@H]1CC[C@]2(C)O	inactive	
Clc1ccc(C(c2ccccc2Cl)C(Cl)(Cl)Cl)cc1 (configuration not stated)	inactive	
C[C@]12CCC(=O)C=C1CC[C@@H]1[C@@H]2CC[C@]2(C)C(=O)CC[C@@H]12	inactive	
CC(C)(c1ccccc1)c1ccc(O)cc1	inactive	
CC(c1ccc(O)cc1)(c1ccc(O)cc1)c1ccc(O)cc1	inactive	
